Source: PubChem
Sampled rows, rich in hits. Any-hit rate of the full collection: about 8%.
SARS PLP yeast: inhibitors of SARS-CoV papain-like protease in yeast | Potency, µM (highest dose often 32.9 µM), inactives show top-dose activity, positive = growth rescue, hits mostly activators | 0.19% of 330,000 active | AID 485353 | S. cerevisiae expressing SARS-CoV PLpro, growth rescue; calls by dose curve; also: potency is read from the fitted curve at half-maximal effect; 0% is about no effect; nearly all actives have a fitted effect of over 55% in size
HCV inh: blocks hepatitis C virus. 3.4% of 340,000 active. Potency, µM (highest dose often 41.8 µM), without a hit: at the highest dose activity change, negative = inhibition, most hits filed as inhibitors. Huh7.5.1 HCVcc-Cre infection, luciferase reporter, 44 h. AID 651820; active = well fitted inhibition curve with a large enough effect; inconclusive = small, poorly fitted or top-dose-only effect, or another doubt; inactive = no such curve, though single readings can be large or run the other way; also: potency is read from the fitted curve at half-maximal effect; % is scaled to controls: 0 for no effect and ±100 for the full control effect
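Compounds are dispensed onto cells plated 4 h earlier at 1,000 per well, with HCVcc-Cre virus (about 0.5 moi) added next. Following 44 h of culture, luminescent signal is measured for 15 sec after 15 min with substrate at room temperature.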
FMDV inh: blocks foot and mouth disease virus. AID 1159524. FMDV antiviral cell-based qHTS. 1.2% of 410,000 active. Potency, µM (titrated, usually from 57.9 µM), without a hit: top-dose activity change, negative = inhibition, usual class: inhibitors; calls by dose curve; tested in HEK293T cells; also: read-out not given here; potency is read from the fitted curve at half-maximal effect; % is scaled to controls: 0 for no effect and ±100 for the full control effect; nearly all actives have a fitted effect of over 45% in size
Lassa entry inh: blocks Lassa virus binding to or entry into cells. Potency, µM (highest dose often 37.9 µM), inactives show top-dose activity change, negative = inhibition, usual class: inhibitors. 1.2% of 300,000 active. AID 540256. Lassa virus pseudotype entry inhibition, cell reporter; calls by dose curve; tested in HEK293 cells; also: potency is read from the fitted curve at half-maximal effect; % is scaled to controls: 0 for no effect and ±100 for the full control effect; nearly all actives have a fitted effect of over 50% in size
MARV entry inh: blocks Marburg virus binding to or entry into cells; Potency, µM (titrated, usually from 37.8 µM), without a hit: top-dose activity change, negative = inhibition, hits mostly inhibitors; Marburg virus pseudotyped entry inhibition, cell reporter; AID 540276; 1.8% of 300,000 active; calls by dose curve; tested in HEK293 cells; also: potency is read from the fitted curve at half-maximal effect; % is scaled to controls: 0 for no effect and ±100 for the full control effect
HCMV inh: inhibitors of human cytomegalovirus; HFF cells, HCMV-luciferase reporter, 72 h; hits give low values; activity change, negative = inhibition, % at 57.5 µM; 4.5% of 410,000 active; in the data active = activity change below about -60%; inconclusive = no clear call, values can overlap the other calls; inactive = above about -39%; also: % is scaled to controls: 0 for no effect and ±100 for the full control effect
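Two compound doses tested in HFFs infected with HCMV-luciferase, MOI 1 PFU/cell, 72 h at 37C. Lysate luminescence read with OneGlo; data normalized against buffer-only and 10uM Salinomycin inhibitor controls.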
Numbers without * were called inactive; u = inconclusive; x = no result shown; + = active, no number; ! = not active in a repeat; [ ] = remark or other dose.

SMILES	SARS PLP yeast	HCV inh	FMDV inh	Lassa entry inh	MARV entry inh	HCMV inh
Cc1c(NC(=O)/C(C#N)=C/c2ccc(-c3ccc(Cl)cc3)o2)c(=O)n(-c2ccccc2)n1C	-4%	u	25µM*	u	u	u
COc1ccc(C2C(=O)N(C3CCCCC3)CC(=O)N2CCC2=CCCCC2)cc1 (stereo not given)	x	x	-20%	-2%[46.1 µM]	x	u
C[C@H](ON=C1[C@H]2CCn3c(=O)n(-c4ccccc4)c(=O)n3[C@@H]2[C@H](O)[C@@H]2O[C@H]12)c1cn([C@H](CO)Cc2ccccc2)nn1	x	x	x	u	7%[14.2 µM]	x
Fc1ccc(NC(=S)Nc2cccc(Cl)c2)cc1	-29%	u	41%	-2%	3%	-73*
Cc1cccc(NC(=O)/C=C/c2ccc([N+](=O)[O-])s2)c1	-6%	11µM*	0%	u	u	-98*
Cc1cc2c(c(/C=C/C(=O)c3ccccc3)c1)OC1(C=C2)Oc2ccccc2C(=O)N1C (stereo not given)	0%	13µM*	25µM*	u	u	-13
O=C(N/N=C/c1ccc(O)c(O)c1)c1cccc(S(=O)(=O)N2CCCCC2)c1	8%	18%	-12%	7%	5%	12
Cc1ccc(OCCNC(=O)c2cccc(Oc3ccc(C(F)(F)F)cc3[N+](=O)[O-])c2)cc1	12%	u	u	u	15%	-80*
Cc1ccnc(NS(=O)(=O)c2ccc(NC(=O)c3ccc([N+](=O)[O-])s3)cc2)n1	4%	4%	-10%	u	-28%	-96*
Clc1ccc(-n2c(Cc3ccccc3)nnc2SCc2nc(-c3cccs3)no2)cc1	x	x	-18%	u	-28%[46.1 µM]	20
COc1cnn(-c2ccccc2)c(=O)c1SCc1ccc(Cl)c(Cl)c1	-2%	-1%	u	-5%	0%	-25
CC(/C=N/NC(=O)c1cc(-c2ccc(C)s2)[nH]n1)=C\c1ccccc1	-9%	5.6µM*	-1%	u	u	5
CCC1CN(C(=O)N2CCC(C(=O)NCCc3ccc(C)cc3)CC2)c2ccccc2O1 (stereo not given)	x	x	u	4%[46.1 µM]	x	30
c1ccc(-c2ccc(-c3n(-c4ccccn4)c4ccccc4[n+]3-c3ccccn3)cc2)cc1	0%	u	14µM*	u	u	-2
FC(F)(F)c1ccccc1-c1cncnc1NCCN1CCOCC1	x	x	8%	x	x	x
CCc1ccc2cc(C)cc(C)c2n1	x	x	-8%	x	x	-13
Fc1ccc(Nc2nc(Nc3ccc(F)cc3)nc(N3CCOCC3)n2)cc1	x	x	u	25%[46.1 µM]	u	-10
Cc1cccc(NC(=O)CSc2nc3ccccc3nc2N2CCCC2)c1	-1%	u	2%	x	x	u
COc1ccc(CCNC(=O)CCCn2c(=O)c3ccccc3n(CC(=O)Nc3c(C)cc(C)cc3C)c2=O)cc1OC	x	x	-14%	17%[46.1 µM]	-8%[46.1 µM]	-8
O=C(C1CCN(S(=O)(=O)Cc2ccccc2)CC1)N1CCN(c2ccccc2)CC1	x	x	-29%	-24%[46.1 µM]	u	8
CCCc1nc2c(C)cc(C)cc2c(N)c1CC	2%	u	-24%	-1%	23µM*	28
CC(C)NC(=O)Cc1csc2nc(-c3ccccc3)cn12	x	x	-3%	12%[46.1 µM]	x	2
COc1cc2c3c(cccc3c1)C(=O)N(CCN1CCCC1)C2=O	x	x	0%	x	x	-98*
Cc1ccc(Cl)cc1-n1ncc2c(N3CCCCCC3)ncnc21	x	x	20µM*	u	x	-35
COc1cc(/C=C2\SC(=S)N(CC(=O)Nc3cccnc3)C2=O)cc(OC)c1OC	25%	9%	u	6%	24%[46.1 µM]	-12
C=CCNC(=O)c1cc([N+](=O)[O-])cc2c(=O)[nH]c(Nc3ccc(Cl)c(Cl)c3)nc12	x	x	-11%	x	x	x
Brc1ccc(-c2c[n+]3c(n2-c2ccccc2)SCC3)cc1	-1%	-15%	u	u	-5%[46.1 µM]	-73*
Nc1ccc(S(=O)(=O)O)cn1	1%	u	-24%	u	u	-69*!
Nc1c2c(nc3ccc(Br)cc13)N(c1ccccc1)CC2	u	7.1µM*	x	7%	1%	-9
